According to the antibiotic and cytotoxicity screens of Wong et al. (2023):
Screen size: about 39,000 compounds; about 3,300 (8.5%) were called active. Shown is part of a subset that was picked to be rich in actives.

What follows are compounds tested on HepG2 (assay: cytotoxicity call (relative viability < 0.9)). Conditions: 10 µM.

Row | Structure (SMILES) | cytotoxicity call
1 | O=C(CCCCCNC(=O)OCc1ccc(CO[C@H]2C[C@@H](c3ccccc3)C=C(C(=O)N3CCN(Cc4ccccc4)CC3)O2)cc1)NO | inactive
2 | Cc1ccc(S(=O)(=O)N(C)C[C@@H]2Oc3c(NS(=O)(=O)c4cn(C)cn4)cccc3C(=O)N([C@@H](C)CO)C[C@@H]2C)cc1 | inactive
3 | C[C@@H]1CN([C@H](C)CO)C(=O)c2cc(NC(=O)Nc3cccc4ccccc34)ccc2O[C@H]1CN(C)C(=O)Nc1cccc2ccccc12 | inactive
4 | Oc1cccc(O)c1O | inactive
5 | C[C@@H]1CN([C@H](C)CO)C(=O)Cc2cc(NC(=O)CCC(F)(F)F)ccc2O[C@@H]1CN(C)Cc1ccc(C(=O)Nc2ccccc2N)cc1 | inactive
6 | Cc1ccc(S(=O)(=O)N(C)C[C@@H]2OCCCC[C@@H](C)Oc3ccc(NC(=O)Nc4ccc(F)cc4)cc3C(=O)N([C@@H](C)CO)C[C@@H]2C)cc1 | inactive
7 | C[C@H](CO)N1C[C@H](C)[C@@H](CN(C)S(=O)(=O)c2cccs2)Oc2ccc(NC(=O)Nc3cccc4ccccc34)cc2C1=O | inactive
8 | COc1cccc(S(=O)(=O)Nc2ccc3c(c2)[C@H]2C[C@@H](CC(=O)NCc4ccccc4F)O[C@H](CO)[C@H]2O3)c1 | inactive
9 | C[C@@H]1CN([C@H](C)CO)C(=O)c2cc(NC(=O)Nc3ccc(C(F)(F)F)cc3)ccc2O[C@@H](C)CCCCO[C@@H]1CN(C)S(=O)(=O)c1cccs1 | inactive
10 | C[C@@H]1CN([C@H](C)CO)C(=O)c2cc(NC(=O)C3CCCCC3)ccc2O[C@@H](C)CCCCO[C@H]1CN(C)S(=O)(=O)c1ccc(F)cc1 | inactive
11 | C[C@@H]1CCCCO[C@H](CN(C)C(=O)Nc2cccc3ccccc23)[C@@H](C)CN([C@H](C)CO)C(=O)c2cc(NS(=O)(=O)c3ccc(F)cc3)ccc2O1 | active
12 | C[C@@H]1CCCCO[C@@H](CN(C)Cc2ccc(C(=O)Nc3ccccc3N)cc2)[C@@H](C)CN([C@H](C)CO)C(=O)c2cc(NC(=O)c3ccncc3)ccc2O1 | inactive
13 | C[C@H]1CN([C@@H](C)CO)C(=O)c2cc(C#CC3(O)CCCC3)cnc2O[C@@H]1CN(C)C(=O)Nc1ccc2c(c1)OCO2 | inactive
14 | COc1ccc(S(=O)(=O)N(C)C[C@@H]2OCCCC[C@@H](C)Oc3ccc(NC(=O)Nc4ccc(F)cc4)cc3C(=O)N([C@@H](C)CO)C[C@@H]2C)cc1 | inactive
15 | C[C@H]1CN([C@@H](C)CO)C(=O)c2ccccc2-c2ccccc2CO[C@@H]1CN(C)C(=O)Nc1ccc(F)cc1 | inactive
16 | C[C@H]1CCCCO[C@H](CN(C)Cc2ccc(C(=O)O)cc2)[C@@H](C)CN([C@@H](C)CO)C(=O)c2cc(NC(=O)Nc3ccc(C(F)(F)F)cc3)ccc2O1 | inactive
17 | C[C@H](CO)N1C[C@H](C)[C@@H](CN(C)Cc2ccc(C(F)(F)F)cc2)Oc2ccc(NC(=O)Nc3ccc(C(F)(F)F)cc3)cc2CC1=O | active
18 | C[C@@H]1CCCCO[C@@H](CN(C)S(=O)(=O)c2ccc(F)cc2)[C@H](C)CN([C@H](C)CO)C(=O)c2cc(NC(=O)C3CCCCC3)ccc2O1 | active
19 | COc1ccccc1NC(=O)N(C)C[C@@H]1Oc2ncc(C#CCN(C)C)cc2C(=O)N([C@H](C)CO)C[C@@H]1C | inactive
20 | CN1CCN(C(=O)C[C@H]2CC[C@@H]3[C@H](COC[C@@H](O)CN3Cc3ccc(Oc4ccccc4)cc3)O2)CC1 | active
21 | CC(C)C(N)C(=O)OCCOCn1cnc2c(=O)[nH]c(N)nc21.Cl (stereo not given) | inactive
22 | O=C1O[C@H](c2ccccc2)[C@H](c2ccccc2)N2[C@H]1[C@@H](C(=O)N1CCCCCCC1)[C@]1(C(=O)Nc3ccc(C#CCCO)cc31)[C@H]2c1ccc(O)cc1 | inactive
23 | C[C@H]1CN([C@@H](C)CO)C(=O)c2cccc(NS(=O)(=O)c3cn(C)cn3)c2O[C@@H]1CN(C)Cc1ccc(C(=O)O)cc1 | inactive

Row | Structure (SMILES) | cytotoxicity call
24 | CC#CCn1c(N2CCC[C@@H](N)C2)nc2c1c(=O)n(Cc1nc(C)c3ccccc3n1)c(=O)n2C | active
25 | CCC(C)(C)C(=O)C(=O)N1CCCC[C@H]1C(=O)O[C@@H](CCc1ccc(OC)c(OC)c1)c1cccc(OCC(=O)NCCc2ccc(O)cc2)c1 | inactive
26 | C[C@H]1CN([C@@H](C)CO)C(=O)c2cccc(NC(=O)c3ccc(-c4nccs4)cc3)c2O[C@@H]1CN(C)C(=O)Nc1cccc2ccccc12 | inactive
27 | C[C@H]1CN([C@@H](C)CO)C(=O)c2cccc(NS(=O)(=O)c3ccc(F)cc3)c2O[C@@H]1CN(C)C(=O)Nc1ccc(C(F)(F)F)cc1 | inactive
28 | CC(C)(N)c1cc(C(=O)N[C@@H]2CCc3ccc(Oc4ccnc5c4CCC(=O)N5)cc3C2)cc(C(F)(F)F)c1 | active
29 | C[C@@H]1CCCCO[C@H](CN(C)S(=O)(=O)c2ccc(F)cc2)[C@@H](C)CN([C@H](C)CO)C(=O)c2cc(NC(=O)NC3CCCCC3)ccc2O1 | active
30 | C[C@@H]1CN([C@H](C)CO)C(=O)c2cc(NC(=O)CCCCCC(=O)Nc3ccccc3N)ccc2O[C@@H]1CN(C)Cc1ccccc1 | inactive
31 | C[C@H]1CN([C@@H](C)CO)S(=O)(=O)c2ccc(-c3cccc(C#N)c3)cc2O[C@H]1CN(C)C(=O)c1ccncc1 | inactive
32 | O=C(C[C@H]1CC[C@@H]2[C@H](COC[C@@H](O)CN2C(=O)Nc2ccc(Cl)c(Cl)c2)O1)NCc1ccc(Cl)c(Cl)c1 | inactive
33 | COc1ccc(CNCC(=O)O)cc1 | inactive
34 | Cc1ccc(S(=O)(=O)N(C)C[C@H]2Oc3cc(C#Cc4ccccc4)ccc3S(=O)(=O)N([C@@H](C)CO)C[C@@H]2C)cc1 | inactive
35 | C[C@H](CO)N1C[C@H](C)[C@@H](CN(C)Cc2ccccc2)OCCCC[C@H](C)Oc2ccc(NS(=O)(=O)c3cccs3)cc2C1=O | inactive
36 | C[C@@H]1CN([C@H](C)CO)S(=O)(=O)c2ccc(C#Cc3ccc(F)cc3)cc2O[C@@H]1CN(C)CC1CC1 | inactive
37 | C[C@@H]1CN([C@H](C)CO)C(=O)c2cc(NS(=O)(=O)c3cccs3)ccc2O[C@H]1CN(C)S(=O)(=O)c1ccc(F)cc1 | inactive
38 | COc1ccc(S(=O)(=O)Nc2ccc3c(c2)C(=O)N([C@H](C)CO)C[C@H](C)[C@H](CN(C)Cc2ccc(C(F)(F)F)cc2)OCCCC[C@@H](C)O3)cc1 | active
39 | Cc1ccc(S(=O)(=O)Nc2ccc3c(c2)C(=O)N([C@@H](C)CO)C[C@@H](C)[C@@H](CN(C)Cc2ccc(C(=O)O)cc2)OCCCC[C@@H](C)O3)cc1 | inactive
40 | Cc1noc(C)c1NC(=O)N(C)C[C@@H]1Oc2ccc(NC(=O)c3ccncc3)cc2C(=O)N([C@H](C)CO)C[C@H]1C | inactive
41 | C[C@@H]1CN([C@@H](C)CO)C(=O)Cc2cc(NC(=O)NC3CCCCC3)ccc2O[C@@H]1CN(C)Cc1ccc(Oc2ccccc2)cc1 | active
42 | COc1ccc(NC(=O)Nc2ccc3c(c2)C(=O)N([C@H](C)CO)C[C@@H](C)[C@H](CN(C)C(=O)C2CCCCC2)OCCCC[C@H](C)O3)cc1 | inactive
43 | CCC(=O)N(C)C[C@H]1Oc2ncc(C#C[C@H](C)O)cc2C(=O)N([C@H](C)CO)C[C@@H]1C | inactive
44 | C=CC[C@H](CC(=O)N(CCO)Cc1ccccc1)C(=O)N[C@H](COC(=O)[C@@H](CC=C)CC(=O)OC(C)(C)C)Cc1c[nH]c2ccccc12 | inactive
45 | CC(C)NC(=O)N(C)C[C@@H]1Oc2ccc(NC(=O)Cn3cnnn3)cc2C(=O)N([C@@H](C)CO)C[C@@H]1C | inactive
46 | COc1ccc2c3c([nH]c2c1)[C@H](CO)N(C[C@]13CN(C1)S(=O)(=O)c1cccs1)C(=O)c1ccccc1 | inactive

Row | Structure (SMILES) | cytotoxicity call
47 | COc1ccc([Si](C)(C)[C@@H]2[C@@H](CCO)O[C@]3(C(=O)N(Cc4ccccc4)c4ccc(N5C(=O)c6ccccc6Oc6ccccc65)cc43)[C@H]2C)cc1 | inactive
48 | COc1ccc(S(=O)(=O)N(C)C[C@H]2Oc3c(NC(=O)C4CC4)cccc3C(=O)N([C@@H](C)CO)C[C@H]2C)cc1 | inactive
49 | Cc1ccc(C(=O)N(CCCN)[C@@H](c2nc3cc(Cl)ccc3c(=O)n2Cc2ccccc2)C(C)C)cc1 | active
50 | Cc1cc(Cl)cc2sc(N(Cc3ccccn3)C(=O)c3ccc(S(=O)(=O)N4CCCC4)cc3)nc12 | inactive
51 | C=CCOC(=O)[C@@H]1[C@H]2C(=O)O[C@H](c3ccccc3)[C@H](c3ccccc3)N2[C@H](c2ccc(OCCOC(=O)[C@H]3C[C@H]4C(=O)N5CCC[C@H]5C(=O)N4[C@H]3c3cccc(OCCO)c3)cc2)[C@@]12C(=O)Nc1ccc(I)cc12 | inactive
52 | C[C@@H]1CCCCO[C@H](CN(C)S(=O)(=O)c2ccccc2)[C@@H](C)CN([C@H](C)CO)C(=O)c2cc(NC(=O)NC3CCCCC3)ccc2O1 | inactive
53 | COc1ccc(CN(C)C[C@H]2OCCCC[C@@H](C)Oc3ccc(NC(=O)C4CCCCC4)cc3C(=O)N([C@@H](C)CO)C[C@@H]2C)cc1 | inactive
54 | COc1ccc(S(=O)(=O)N(C)C[C@H]2OCCCC[C@@H](C)Oc3ccc(NC(=O)Nc4ccc(F)cc4)cc3C(=O)N([C@H](C)CO)C[C@@H]2C)cc1 | active
55 | C[C@H](CO)N1C[C@H](C)[C@H](CN(C)C(=O)c2ccncc2)OCCCC[C@H](C)Oc2ccc(NS(=O)(=O)c3ccc(Cl)cc3)cc2C1=O | inactive
56 | COC(=O)[C@@H](Cc1ccccc1)N[C@H](/C=C/C1CC1)[C@@H](O)CCn1cc(-c2cccc(/C=C/C(=O)NO)c2)nn1 | inactive
57 | CCOc1ccc(NC(C)=O)cc1 | inactive
58 | O=C1OCC=C[C@H]2O[C@@]34C=CCN(c5ccc6ccccc6c5)C(=O)[C@H]3N(CCCCCO)C(=O)[C@@H]4[C@@H]12 | inactive
59 | O=C(C[C@@H]1C[C@H]2c3cc(NC(=O)C4CCOCC4)ccc3O[C@H]2[C@H](CO)O1)NCc1cc(F)ccc1F | inactive
60 | COc1ccc(S(=O)(=O)Nc2ccc3c(c2)CC(=O)N([C@H](C)CO)C[C@H](C)[C@H](CN(C)C)O3)cc1 | inactive
61 | C[C@@H]1CCCCO[C@H](CN(C)Cc2ccc(Cl)c(Cl)c2)[C@@H](C)CN([C@@H](C)CO)C(=O)c2cc(NC(=O)C3CCCCC3)ccc2O1 | active
62 | Cc1ccc(S(=O)(=O)Nc2ccc3c(c2)C(=O)N([C@@H](C)CO)C[C@H](C)[C@@H](CN(C)Cc2ccc(Cl)c(Cl)c2)OCCCC[C@@H](C)O3)cc1 | active
63 | COc1ccc(-c2coc3cc(OC)cc(OC)c3c2=O)cc1 | inactive
64 | C[C@@H](O)CN1CCN(S(=O)(=O)C2CC2)CC1 | inactive
65 | COc1cc2ccc(=O)oc2c(OC)c1OC | inactive
66 | NCCC1=CSC2=NCCN12 | inactive
67 | Cc1ccc(NC(=O)c2ccc(CN3CC[C@H](N(C)C)C3)c(C(F)(F)F)c2)cc1Nc1nccc(-c2cncnc2)n1 | active
68 | Cc1noc(C)c1S(=O)(=O)Nc1cccc2c1O[C@H](CN(C)S(C)(=O)=O)[C@H](C)CN([C@@H](C)CO)C2=O | inactive
69 | CN(C)C(=O)C[C@@H]1CC[C@@H](NC(=O)C2CCOCC2)[C@@H](CO)O1 | inactive
